The campaign covered roughly 340,000 compounds. About 800 (0.24%) were called active.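 How the source made its calls: active means activation above the mean over all tested compounds plus 3 SD (cut at about 30% in these data); inactive means the rest.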 The sample as a whole holds a higher share of actives than the screen did.
target: Troponin I, cardiac muscle (Homo sapiens) + Troponin T, cardiac muscle (Homo sapiens) + Troponin C, slow skeletal and cardiac muscles (Homo sapiens) (UniProt P19429+P45379+P63316); test: cardiac RTF calcium sensitivity activators, primary screen, biochemical, IANBD-TnC fluorescence, EC20 calcium (AID 493008); settings: IANBD-labeled TnC RTF fluorescence at EC20 calcium; at 7.2 µM; hits give high values; 0% EC20 calcium, 100% full calcium;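 further: rise in fluorescence read as greater calcium sensitivity of cardiac thin filaments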

activation, inactive:
O=c1ccc(S(=O)(=O)N2CCCC2)cn1Cc1nc(-c2ccccc2)no1 -2.09%
Nc1nc(SCC(=O)N2CCN(S(=O)(=O)c3ccc(Cl)cc3)CC2)n[nH]1 11.6%
COc1cc(S(=O)(=O)N2CCN=C2c2ccccc2)ccc1Cl -3%
COc1ccc(C(CNCC(=O)Nc2ccccc2F)N(C)C)cc1 (stereo not drawn) -1.39%
Cc1[nH]c(N)nc(=S)c1CCCNc1ccccc1 -2.1%
Cc1nc(N)sc1-c1ccccc1 -3.97%
Cn1c(=O)c(=O)n(C)c2cc(S(=O)(=O)NCCN3CCN(c4ccccc4F)CC3)ccc21 -1%
ClC1(Cl)CC1CSc1ncn[nH]1 (stereo not drawn) 2.22%
Cc1ccc(CNC(=O)c2ccc3c(c2)S(=O)(=O)c2ccccc2C3=O)cc1 -0.11%
Cc1ccc(C(=O)N/C(=C/c2ccco2)C(=O)NCCc2c[nH]c3ccccc23)cc1C -3.2%
O=C(COC(=O)c1cccc(Br)c1)Nc1cccc2c1C(=O)c1ccccc1C2=O -3.82%
CCOC(=O)c1ccccc1OC(=O)Oc1ccccc1C(=O)OCC 0.28%
CC1=C(C(=O)OCc2ccccc2)C(c2ccco2)n2ncnc2N1 (stereo not drawn) 8.65%
CCOC(=O)c1c(NC(=O)C2CC=CCC2C(=O)O)sc(C)c1CC (stereo not drawn) 1.94%
O=C(N[C@H]1C/C=C\C(c2cccc(F)c2)N(Cc2ccccc2)C(=O)C1)OCC1c2ccccc2-c2ccccc21 (stereo partly drawn) -0.43%
O=C1Nc2ccccc2/C1=C/c1ccnc2ccccc12 3.84%
Cc1cc(OC(C)C(=O)NC2CC(C)(C)NC(C)(C)C2)c2c(C)cc(=O)oc2c1 (stereo not drawn) -6.45%
OCC[C@H]1C[C@@H](O)[C@H](O)[C@]2(OCCCc3ccccc32)O1 2.9%
O=C(c1c(Cl)nc2sccn12)N1CCCc2ccccc21 -2.79%
O=S(=O)(Cc1nnnn1-c1ccc(Br)cc1)c1ccc(F)cc1 1.13%
S=C(Nc1ccccc1)Nc1ccc2ccccc2c1 -10.4%
Cc1nc(N=C(N)N)nc2c(C)cccc12 -2.23%
CC1=C(C(N)=O)C(c2ccc(Br)cc2)n2ncnc2N1 (stereo not drawn) -0.09%
C/C(N)=C(/C#N)C(=O)COC(=O)C1=NN(c2ccccc2)C(=O)CC1 1.28%
COc1ccc(OC)c(NC(=O)c2ccc3c(c2)C(=O)N(c2ccc(OC(C)=O)cc2)C3=O)c1 1.02%
O=C(O)/C=C/c1ccc(OCCCF)cc1 -2.79%
Cc1ccc2oc(=O)ccc2c1 -3.77%
O=C(N1CCOCC1)N1CCOCC1 0.83%
CC(C)(C)c1ccc(/C=C/C(=O)NC2CCS(=O)(=O)C2)cc1 (stereo not drawn) 8.91%
CCOC(=O)/C=C/C(=O)OCC(=O)NC(c1ccccc1)c1ccccc1 -0.28%
CCOC(=O)/C(C#N)=C/c1ccc(OCC(=O)Nc2ccccc2)c(OC)c1 6.94%
CSCC[C@H](NC(=O)NCc1cccs1)C(=O)O 4.37%
CC(C)NC(=O)N1CCN(c2ccncc2S(=O)(=O)N2CCCCC2)CC1 1.09%
N#C/C=C(/c1ccc(F)cc1)N1CCOCC1 0.45%
COc1ccc(CNC(=O)COC(=O)C2=Cc3ccccc3OC2)cc1 -9.53%
CCOC(=O)c1ccc(N=C2SC(C(=O)NC)CC(=O)N2CCc2ccccc2)cc1 (stereo not drawn) 2.1%
COc1ccc(OC)c(Cc2cnc3nc(N)nc(N)c3c2C)c1 0.81%
CN(C)C(CNC(=O)c1ccc(S(=O)(=O)NCc2ccco2)cc1)c1ccccc1 (stereo not drawn) -0.95%
COc1ccc(N2CCN(S(=O)(=O)c3ccc4c(c3)NC(=O)C(C)C(=O)N4)CC2)cc1 (stereo not drawn) -1.46%
CC(C)CC(CCc1ccccc1)OS(N)(=O)=O (stereo not drawn) -4.63%
OC1CCCN(c2ncnc3c2nnn3Cc2c(F)cccc2Cl)C1 (stereo not drawn) 6.74%
COCCNC(=O)c1onc(CSc2cccc(C)c2)c1C(=O)O 2.19%
O=C(CCS(=O)(=O)Cc1ccccc1F)NCCCN1CCCCC1 5.59%
CC1CCCN(S(=O)(=O)c2ccc(-c3ccc(=O)[nH]n3)o2)C1 (stereo not drawn) 0.69%
CCCCC(CC)CNCc1cccn1CCN1CCOCC1 (stereo not drawn) -0.42%
CCOc1ccc2oc(C(=O)N(CC)CC(=O)Nc3ccc(NC(C)=O)cc3)c(C)c2c1 -0.31%
COc1ccc(N(C(=O)CNC(=O)c2ccco2)C(C(=O)NCC2CCCO2)c2ccccc2)cc1Cl (stereo not drawn) -5.45%
CNc1nc2c(C)cccn2c(=O)c1C=Nc1ccc(OC)cc1 -1.57%
CC(C)OC(=O)C(C#N)c1nc2ccccc2nc1N1CCN(Cc2ccccc2)CC1 (stereo not drawn) -2.43%
Cc1ccc(CS(=O)(=O)CCC(=O)NC2CC2)cc1 -1.46%
CN(c1ccccc1)S(=O)(=O)c1ccc(NC(=O)COc2ccccc2)cc1 0.63%
O=C(Nc1cccc(F)c1)c1coc(=O)c(Br)c1 2.96%
C/C(=C/c1ccccc1)C(=O)N1CCN(c2ccccc2)CC1 9.01%
CC1(C)Cc2nc3sc4c(SCC(=O)NC(c5ccccc5)c5ccccc5)ncnc4c3cc2CO1 -4.73%
CCN(CC)c1ccc(C(=O)Nn2c(C)nc3ccccc3c2=O)cc1 8.65%
O=S(=O)(Nc1cccc(Oc2ccc(Cl)cc2)n1)c1ccc(F)cc1 -5.16%
CCn1cc(C(=O)N2CC=C(c3ccccc3)CC2)c(=O)c2ccc(C)nc21 -3.54%
CCC1(C)COC(c2ccc(OC)c(OC)c2)OC1 (stereo not drawn) 15.5%
O=C(NC(=S)N1CCc2ccccc21)c1ccco1 -3.2%
CCOc1ccc(N(CC(=O)NCCOc2ccccc2OC)S(=O)(=O)c2ccccc2)cc1 2.75%
Cc1ccc(CN2CCN(Cc3ccc4ncccc4c3)CC2CCO)cc1 (stereo not drawn) 0.85%
O=C(OCCOc1ccccc1Cl)c1cc(S(=O)(=O)N2CCCCC2)ccc1N1CCOCC1 -4.46%
COc1ccc(C(=O)Nc2ccc(-n3nncc3C(C)(C)C)cc2)cc1 -5.43%
Nc1ncnc2c1ncn2[C@@H]1O[C@H](CNS(=O)(=O)c2ccc(-c3ccno3)s2)[C@@H](O)[C@H]1O -2.32%
CCCc1cc(=O)[nH]c(SCC(=O)Nc2ccc(S(=O)(=O)N3CCCC3)cc2)n1 -0.74%
COc1ccc(C2C(C#N)=C(N)Oc3cc(N)ccc32)cc1OC (stereo not drawn) 2.36%
CC1(C)OC(=O)C(=CSc2ccc(C(C)(C)C)cc2)C(=O)O1 -0.02%
COc1ccc(-c2cc(C(=O)N3CCN(c4ccc(F)cc4)CC3)no2)cc1 -6.29%
O=C(NC1=CC(=O)c2ccccc2C1=O)c1ccccc1 -2.47%
Cc1ccc2[nH]c(=O)c(-c3nc4c(C)cccn4c3NCc3ccco3)cc2c1 -3.25%

activation, active:
N#C/C(=C/c1ccc(N2CCOCC2)o1)C(=O)N1CCOCC1 64.8%
CCN(CC)c1ccc2oc(=O)c(C)nc2c1 59.9%
Cc1cccc2cc3c(N)c(C(=O)N4CCCc5ccccc54)sc3nc12 44.8%
CCCCCCc1cc2cc(-c3nnc(-c4ccccc4)o3)c(=O)oc2cc1O 76.8%
COc1cccc2c1C(=O)c1c(O)c3c(c(O)c1C2=O)CC(O)(C(C)=NNC(=O)c1ccc(Cl)c(Cl)c1)CC3OC1CC(N)C(O)C(C)O1 (stereo not drawn) 220%
CCN1/C(=C\c2ccc3ccccc3[n+]2CC)Sc2cc(C)ccc21 38.1%
CCCN(CCC)c1nc2c(C)cccn2c(=O)c1/C=C1/SC(=S)N(Cc2ccco2)C1=O 34%
N#C/C(=C\c1ccc(N2CCOCC2)o1)C(=O)N1CCOCC1 114%
N#C/C(=C/c1ccc(N2CCCCC2)o1)C(=O)NCCc1c[nH]c2ccccc12 98.5%
COC(=O)C[n+]1cccc2ccccc21 58.3%
CN1C(=O)/C(=C/C=C2\SCCN2C)OC1=S 34%
CCOC(=O)c1cc2n(c1N)-c1ccccc1C2=O 40.9%
CCOc1cc(/C=C(\C#N)c2nc(-c3cccs3)c(NC(C)=O)s2)ccc1O 53.3%

Reference: PubChem BioAssay AID493008 (The Scripps Research Institute Molecular Screening Center, 2010)
